Shown are actives, neighbours in structure and some others; about 5.9% of the full set was active somewhere.
GALK inhibitor = galactokinase (human) inhibition; Potency, µM (series often up to 57.5 µM), most hits filed as inhibitors; 270,000 tested, 0.007% active; Purified GALK, Kinase-Glo residual ATP luminescence; P51570
Target sequence (P51570 whole entry, looked up): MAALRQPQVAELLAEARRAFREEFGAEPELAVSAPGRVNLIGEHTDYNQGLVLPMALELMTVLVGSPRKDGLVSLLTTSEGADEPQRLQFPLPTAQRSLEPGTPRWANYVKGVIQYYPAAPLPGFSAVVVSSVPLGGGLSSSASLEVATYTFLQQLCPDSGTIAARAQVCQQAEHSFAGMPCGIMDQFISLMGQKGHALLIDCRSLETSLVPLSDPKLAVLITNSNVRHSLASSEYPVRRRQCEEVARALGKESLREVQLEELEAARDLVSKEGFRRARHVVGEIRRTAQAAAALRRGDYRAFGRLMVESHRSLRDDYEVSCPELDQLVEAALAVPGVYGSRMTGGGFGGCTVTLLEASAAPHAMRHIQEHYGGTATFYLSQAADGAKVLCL
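ATP-depletion format; final 35 uM ATP, 100 uM D-galactose, 5 nM enzyme; pH 8.0 HEPES/Mg2+ buffer; 60 min RT; luminescence read 10 min after detection reagent.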
Gal4-VP16 FLuc = Gal4-VP16 reporter inhibition counter-screen; Drosophila S2 Gal4-VP16 UAS-luciferase, luminescence, 20 h; Potency, µM (doses to about 53.6 µM), hits mostly inhibitors; 310,000 tested, 3.5% active; AID 2546;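 note: Gal4-VP16 expression switched on by copper sulfate through the metallothionein promoter; nearly all actives have a fitted effect of over 50% in size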
TrxR1 substrate = is turned over as a substrate by rat TrxR1 | purified TrxR1 substrate turnover, NADPH consumption readout | Potency, µM (highest dose often 114 µM) | 390,000 tested, 0.01% active | AID 588456; note: nearly all actives have a fitted effect of over 50% in size
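Rat TrxR1, dispensed at 90 nM, was prereduced with 400 uM NADPH (final) for 5 min at ~22 deg C, then incubated with compound 15 min before 400 uM selenite. A first-read NADPH fluorescence drop versus no-compound background flagged substrates.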
TrxR1 inh = inhibitors of rat thioredoxin reductase 1; O89049; recombinant rTrxR1, NADPH fluorescence consumption, selenite substrate; Potency, µM (doses to about 114 µM), hits mostly inhibitors; 390,000 tested, 1% active; AID 588453; note: nearly all actives have a fitted effect of over 65% in size
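Rat TrxR1 (90 nM in the dispensed reagent) was pre-reduced with 400 uM NADPH for 5 min at room temperature, then incubated with compound for 15 min. After 400 uM selenite was added, NADPH fluorescence (Ex 340/Em 450 nm) was followed for 8 min.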
Coupling enz = counter-screen for Giardia aldolase inhibitors: coupling enzyme system; 290,000 tested, 0.67% active; activity change, negative = inhibition, % at 58.2 µM, hits read low; coupling enzyme system counterscreen, AmpLite Red fluorescence; in the data active = activity change below about -30%
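Counterscreen lacking aldolase: glyceraldehyde-3-phosphate coupling-enzyme reagent preincubated 10 min at RT with compound (at 57.5 uM final), then substrate/coupling system with AmpLite Red added; fluorescence read at 525/598 nm after 20 min RT.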
RORgamma inh = inhibitors of mouse ROR gamma transcriptional activity. P51450. Drosophila S2 Gal4-RORgamma UAS-luciferase reporter, 20 h. Potency, µM (doses to about 53.6 µM), usual class: inhibitors. 310,000 tested, 5.4% active. AID 2551; note: nearly all actives have a fitted effect of over 60% in size
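Using a luciferase readout, inhibitors were identified by reduced reporter activity in Drosophila cells coexpressing a copper-inducible Gal4–ROR gamma fusion and UAS-driven Photinus luciferase, incubated 20 hr after 700 uM copper sulfate.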
A number is an active result; . = inactive; ? = inconclusive; / = no result shown; [ ] = dose if it differs, or a comment. Unless noted, calls come from the whole dose curve; as a rule, active = well fitted curve in the direction sought with a large enough effect; inconclusive = small, poorly fitted or top-dose-only effect, or another doubt; inactive = no such curve, though single readings can be large; an effect the other way counts as inactive or inconclusive.

SMILES	GALK inhibitor	Gal4-VP16 FLuc	TrxR1 substrate	TrxR1 inh	Coupling enz	RORgamma inh
O=[N+]([O-])c1ccccc1-c1ccc(C(=S)N2CCCC2)o1	.	.	.	.	-43	.
Cc1ccc2c(c1)c1ccc3c(c1n2C)C(=O)C=CC3=O	/	11µM	.	40µM	.	11µM
CCSc1nnc(NC(=O)c2cccc(S(=O)(=O)N(C)c3ccc(C)cc3)c2)s1	.	?	.	.	.	15.8µM
CCCNC(=S)Nc1ccc(Br)cc1	.	?	.	.	/	11.2µM
Cn1c(SCC(=O)N2CCN(S(=O)(=O)c3ccc(Cl)cc3)CC2)nc2ccccc21	.	.	.	.	.	.
CC(C)(CN1CCOCC1)NS(=O)(=O)c1ccccc1	.	.	.	.	.	.
O=C(/C=C/c1ccccc1)NC(=S)Nc1ccccc1C(=O)NC1CCCCC1	.	?	.	.	.	11µM
Cc1cc2ncn(CC(C)C)c2cc1C	.	?	.	.	.	7.9µM
CCOC(=O)c1c(NC(=S)NC(C)=O)sc(C)c1C	.	11µM	.	.	.	7.9µM
O=C(CNC(=O)COc1ccccc1)NCc1ccccc1F	.	.	.	.	.	.
CCCNC(=O)NC1CCCCCCC1	.	.	.	.	.	.
O=C(NNc1nc2ccccc2s1)c1ccccc1F	.	?	.	.	.	?
CC(=O)Nc1ccc(N(C(=O)c2cnccn2)C(C(=O)NC2CCCCC2)c2ccc(O)cc2)cc1 (stereo not drawn)	.	.	.	7.1µM	.	.
O=C(N/N=C/c1cc2c(cc1[N+](=O)[O-])OCO2)c1ccc2c(c1)OCO2	.	.	.	.	.	.
N#C/C(=N\Nc1ccccc1)C(N)=S	.	?	.	.	.	13µM
COc1ccc(/C=C/C(=O)NCCc2ccc(S(N)(=O)=O)cc2)cc1	.	.	.	.	.	.
Cc1scc(C(=O)N/N=C/c2ccc(Cl)s2)c1C	/	13µM	.	.	.	14µM
O=C(COC(=O)CCSc1ccc(Cl)cc1)NCc1ccccc1	.	.	.	.	.	.
CCN(c1ccccc1)S(=O)(=O)c1ccc(NC(=O)c2nc(S(C)(=O)=O)ncc2Cl)cc1	.	3.2µM	.	0.4µM	/	6.3µM
Cn1ccnc1SCC(=O)c1cccc(Br)c1	.	.	.	.	.	.
O=C(CN(C(=O)c1cccc([N+](=O)[O-])c1)C1CCCCC1)Nc1ccc(Cl)c([N+](=O)[O-])c1	.	.	.	.	.	?
COc1ccc(N2C(=O)CC(NC3CCCCNC3=O)C2=O)cc1 (stereo not drawn)	.	.	.	.	.	.
[N-]=[N+]=Nc1nc2c(N)ncnc2n1C1OC(CO)C(O)C1O (stereo not drawn)	/	.	/	/	.	.
Fc1ccc2nc(Nc3ccccc3)sc2c1	.	.	.	.	.	.
COc1ccc(-c2csc(NC(=S)NC(=O)/C=C/c3ccco3)n2)cc1Br	/	?	.	.	.	7.9µM
SMILES	GALK inhibitor	Gal4-VP16 FLuc	TrxR1 substrate	TrxR1 inh	Coupling enz	RORgamma inh
O=c1[nH]c2cc3c(cc2cc1CN(Cc1ccccc1)Cc1nnnn1Cc1ccco1)OCCO3	.	.	.	18µM	.	?
CCSc1nnc(NC(=O)C(C)(C(F)(F)F)C(F)(F)F)s1	.	?	.	.	.	?
O=C(CSc1ncccn1)NC1CCS(=O)(=O)C1 (stereo not drawn)	.	.	.	.	/	.
CCOc1ccc(CN(CCc2ccc3c(c2)OCO3)Cc2cc(OC)c(OC)cc2OC)cc1	/	/	.	?	/	/
CC(=O)Nc1ccc(C2NC(=S)N(c3ccccc3C(F)(F)F)C(C)=C2C(=O)N2CCOCC2)cc1 (stereo not drawn)	.	.	.	.	.	.
c1ccc(CNc2ncnc3sccc23)cc1	.	18µM	.	.	.	.
O=C(Cc1ccccc1)Nc1nc2ccccc2s1	.	?	.	.	.	.
O=C(O)c1cc(NC(=O)c2ccc([N+](=O)[O-])cc2)cc(NC(=O)c2ccc([N+](=O)[O-])cc2)c1	.	.	.	.	.	.
Cc1nn(-c2ccccc2)c(C)c1/C=N/n1c(-c2ccc(C(C)(C)C)cc2)n[nH]c1=S	.	.	.	?	.	2.2µM
O=C(NC(=S)NC1CCCC1)c1ccccc1	.	10µM	.	?	/	7.1µM
C=CCn1c(CSCc2ccccc2)nnc1SCC(=O)N1CCN(c2ccccc2)CC1	.	?	.	?	.	28µM
O=C(Nc1ccccc1)c1nnsc1S(=O)c1ccc(Cl)cc1 (stereo not drawn)	.	4.47µM	.	1.26µM	.	15.8µM
Cc1cc(C)nc(NS(=O)(=O)c2ccc(N3Cc4ccccc4C3=O)cc2)n1	.	.	.	.	.	.
CC(C)(C)c1ccc(C(=O)Nc2ccc(C(=O)NCc3cccnc3)cc2)cc1	.	28µM	.	.	.	?
CCNC(=S)NNC(=O)c1csc(C)c1	.	?	.	.	.	13µM
O=c1[nH]c2cc3c(cc2cc1CN(Cc1cccnc1)Cc1nnnn1Cc1ccco1)OCCO3	.	.	.	11µM	.	.
N/C(=N\OC(=O)c1cc(Cl)ccc1Cl)c1ccccn1	.	14µM	.	.	.	.
CCCCNC(=S)N(C)/N=C/c1c(F)cccc1F	.	.	.	.	.	.
O=C(CN1CCN(Cc2ccccc2)CC1)N/N=C/c1ccc(Br)s1	.	10µM	.	.	.	5.6µM
O=C(COC(=O)C1CC1)NCc1ccccc1	/	/	.	.	/	/
COc1ccccc1N1CCN(CCCNC(=O)c2cnn(-c3ccc(C)c(C)c3)c2C2CCN(C(=O)OC(C)(C)C)CC2)CC1	/	/	.	.	/	/
Cc1ccc([N+](=O)[O-])c(OCc2ncc(Cl)n2C)c1	.	.	.	.	.	.
CCCCc1ccc(NC(=O)C(C)CC)cc1 (stereo not drawn)	.	3.98µM	.	.	.	1.41µM
CC(CNC(=O)c1cc(COc2ccc3ncccc3c2)on1)c1ccccc1 (stereo not drawn)	.	10µM	.	.	.	?
CC1(C)C2CC=C(/C=N/NC(=S)Nc3cccnc3)C1C2 (stereo not drawn)	.	1.3µM	.	.	.	0.5µM
SMILES	GALK inhibitor	Gal4-VP16 FLuc	TrxR1 substrate	TrxR1 inh	Coupling enz	RORgamma inh
O=c1c(Br)c(Br)cnn1-c1ccccc1	.	5µM	.	?	.	3.2µM
O=C(CSc1ncccc1C(=O)O)c1ccc2ccccc2c1	.	2.2µM	.	.	.	11µM
O=C(N/N=C\c1ccc[nH]1)c1cncc(Br)c1	.	5.6µM	.	.	.	2.8µM
C=C1C2CC[C@@]3(C)C(c4ccoc4)OC(=O)C[C@@]13OC1CC(OC(C)=O)C(C)(C)C(CC(=O)OC)[C@@]12C (stereo partly drawn)	/	.	/	/	.	2.82µM
CCOC(=O)c1cc2c(C)n(-c3ccc(C)cc3)c(C)c2ccc1=O	.	10µM	.	?	.	.
Cc1cc(C)cc(-n2c(C)cc(C(=S)N3CCOCC3)c2C)c1	.	16µM	.	.	.	3.2µM
O=C(Nc1cccc(C(=O)N2CCN(c3ccccc3F)CC2)c1)c1nsc2ccccc12	/	/	.	.	/	/

Assay outcomes (PubChem BioAssay)
